Reference: PubChem BioAssay (NCATS)
Results filed as inconclusive are left out. A call without a number means that no potency is given here. Calls of active or inactive are those of the source. Calls come from the whole dose curve; as a rule, active = well fitted cell-killing curve with a large enough effect; inconclusive = small, poorly fitted or top-dose-only effect, or effect the other way; inactive = flat fitted curve, though single readings scatter.

tested on: SKOV3; assay: Primary qHTS to identify gynecologic anti-cancer compounds using libraries of approved drugs and bioactive compounds (AID 1345084); conditions: Gynecologic cancer cell panel viability, ATPlite luminescence, 48 h; series mostly up to 57.5 µM; note: nearly all actives have a fitted effect of over 55% in size
Outline: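 Measured: luminescence after ATPlite addition (15 min, RT). Exposure: 48 h, 37 C, 5% CO2.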

Row | SMILES | Potency | activity change, negative = cytotoxicity
1 | CC(=O)C12OC(C)(C)OC1CC1C3CCC4=CC(=O)C=CC4(C)C3(F)C(O)CC12C (stereo not given) | inactive | 
2 | COC(=O)C1=CO[C@@H](O[C@@H]2O[C@H](CO[C@@H]3O[C@H](COC(=O)/C=C/c4cc(OC)c(O)c(OC)c4)[C@@H](O)[C@H](O)[C@H]3O)[C@@H](O)[C@H](O)[C@H]2O)[C@@H]2C(CO)=CC[C@H]12 | inactive | 
3 | CC1=C2C3OC(=O)C(C)C3(O)CCC2(C)CCC1O (stereo not given) | inactive | 
4 | COc1ccccc1Oc1ccc(N(Cc2cccnc2)S(=O)(=O)CC(F)(F)F)cc1 | inactive | 
5 | O=C(/C=C/c1ccc(O)cc1)N[C@@H](Cc1ccc(O)cc1)C(=O)O | inactive | 
6 | CC1=C(C)C(=O)OC(C(C)C2CCC3C4C5OC5C5(O)CC(OC6OC(CO)C(OC7OC(C)C(O)C(O)C7O)C(O)C6O)CC(O)C5(C)C4CCC23C)C1 (stereo not given) | inactive | 
7 | C=C[C@H]1CN2CC[C@H]1C[C@@H]2C(O)c1ccnc2ccc(OC)cc12 (stereo not given in full) | inactive | 
8 | C=C[C@H]1C(O[C@@H]2O[C@H](CO)[C@@H](O)[C@H](O)[C@H]2O)OC=C2C(=O)N3CCc4c([nH]c5ccccc45)C3CC21 (stereo not given in full) | inactive | 
9 | O=C(O)/C=C/c1ccc(O)c(O[C@@H]2O[C@H](CO)[C@@H](O)[C@H](O)[C@H]2O)c1 | inactive | 
10 | C=C(C(=O)O)C1CC(O)C2(C)CCCC(=C)C2C1 (stereo not given) | inactive | 
11 | CC1CCC2(C(=O)O)CCC3(C)C(=CCC4C5(C)CCC(OC(=O)/C=C/c6ccccc6)C(C)(C)C5CCC43C)C2C1C (stereo not given) | inactive | 
12 | C=C[C@H]1[C@H](O[C@@H]2O[C@H](CO)[C@@H](O)[C@H](O)[C@H]2O)OC=C(C(=O)OC)[C@H]1CC(=O)O | inactive | 
13 | CNC12CC3C[C@@](C)(C1)C[C@](C)(C3)C2 | inactive | 
14 | COc1cccc2cc3c(c(O[C@@H]4O[C@H](CO[C@@H]5O[C@H](CO)[C@@H](O)[C@H](O)[C@H]5O)[C@@H](O)[C@H](O)[C@H]4O)c12)C(C)OC3=O (stereo not given in full) | inactive | 
15 | C/C(=C\CC[C@@H](C)[C@H]1CC(O)[C@@]2(C)C3CC[C@H]4C(C)(C)[C@@H](OC5OCC(O)C(O)C5OC5OC(CO)C(O)C(O)C5O)CC[C@@]45C[C@@]35CC(O)[C@]12C)C(=O)O (stereo not given in full) | inactive | 
16 | Cc1ccc(NC(=O)C(=O)NC2CC(C)(C)NC(C)(C)C2)cc1 | inactive | 
17 | C=CC(C)(C)C12C=C(OC)C(=O)N3C(C(C)C)C(=O)NC31N(OC)c1ccccc12 (stereo not given) | inactive | 
18 | O=S(=O)(NC1CCC(c2cc(F)ccc2F)(S(=O)(=O)c2ccc(Cl)cc2)CC1)C(F)(F)F (stereo not given) | inactive | 
19 | CC(C)=CCC[C@](C)(O[C@@H]1O[C@H](CO)[C@@H](O)[C@H](O)[C@H]1O)[C@H]1CC[C@]2(C)[C@@H]1[C@H](O)CC1[C@@]3(C)CC[C@H](O)C(C)(C)C3[C@@H](O[C@@H]3O[C@H](CO)[C@@H](O)[C@H](O)[C@H]3O[C@@H]3OC[C@@H](O)[C@H](O)[C@H]3O)C[C@]12C (stereo not given in full) |  | -3.65% [at 11.6 µM] (inactive)
20 | CC(=O)OC1CC2(C)C3=CCC4(C)C5C(O)C(O)C(C(C)C)C5(C)CCC4(C)C3CCC2C(C)(C)C1OC1OC(CO)C(O)C(O)C1O (stereo not given) | inactive | 
21 | CC1(C)CCCC2(C)C1CC(=O)C13CC(CCC12)C(O)(CO)C3 (stereo not given) | inactive | 
22 | CC1=CC(=O)C2(OC3OC(C)C(O)C(OC(=O)/C=C/c4ccccc4)C3O)C=COC(OC3OC(CO)C(O)C(O)C3O)C12 (stereo not given) | inactive | 
23 | C=C(CO)C12OC1C1(C)C(=CC2=O)C(O)C(O)CC1C (stereo not given) | inactive | 
24 | O=C(CCc1ccccc1)N1CCC(O)(Cn2cnc3cc(Cl)ccc3c2=O)CC1 | inactive | 
25 | C=CC(C)(O)CC[C@H]1C(=C)CCC2[C@](C)(C(=O)O)CCC[C@@]21C (stereo not given in full) | inactive | 
26 | C=C1[C@H](OC(C)=O)[C@H]2[C@@H](OC(C)=O)[C@](C)(OC(C)=O)C[C@]2(OC(C)=O)C(=O)[C@H](C)/C=C/C(C)(C)C(=O)[C@H](OC(=O)C(C)CC)[C@H]1OC(C)=O (stereo not given in full) | inactive | 
27 | C=C(C(=O)O)C1CCC2(C)CCC(O)C(C)(O)C2C1 (stereo not given) | inactive | 
28 | C[C@@H]1O[C@@H](OC[C@H]2O[C@@H](OC(CCCCc3ccc(O)cc3)CCc3ccc(O)cc3)[C@H](O)[C@@H](O)[C@@H]2O)[C@H](O)[C@H](O)[C@H]1O (stereo not given in full) | inactive | 
29 | COC(=O)c1ccc(OC(CO)C(O)c2ccc(O)c(OC)c2)c(OC)c1 (stereo not given) | inactive | 
30 | C/C1=C\C[C@]2(C)C(=O)C(O)=C([C@H](C)CO)[C@H]2C/C=C(\C)[C@@H](O)CC/C(C)=C/CC1 | inactive | 
